# PubChem BioAssay
# Target: Torsin-1A (Homo sapiens) (UniProt O14656)
# Experiment: TOR1A wild-type binding on microarray – cell lysate, small-molecule microarray, lysate, 635/667 nm, primary screen (AID 1149)
# Settings: COS7 hTOR1A-WT lysate, 635 nm fluorescence, higher = more signal
# Sequence of Torsin-1A (Homo sapiens) (O14656 whole entry, looked up): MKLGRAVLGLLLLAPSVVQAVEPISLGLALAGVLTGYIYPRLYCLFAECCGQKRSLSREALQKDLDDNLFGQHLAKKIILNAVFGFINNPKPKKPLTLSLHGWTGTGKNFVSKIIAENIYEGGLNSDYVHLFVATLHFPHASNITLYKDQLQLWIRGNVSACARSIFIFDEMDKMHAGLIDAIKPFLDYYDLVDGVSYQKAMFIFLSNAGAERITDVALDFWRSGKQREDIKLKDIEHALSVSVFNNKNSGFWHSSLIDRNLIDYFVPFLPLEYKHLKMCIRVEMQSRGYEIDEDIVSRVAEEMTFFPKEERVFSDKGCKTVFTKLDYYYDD
row,Structure (SMILES),composite z-score
1,CO[C@H]1COC(=O)CC=C[C@H](C)[C@@H](OC)COC(=O)CC=C[C@@H]1C,2.03
2,COCCOC(=O)N1C(=O)[C@@]2(c3cc(C#CCCO)ccc31)[C@H](C(=O)N1CCCCCCC1)[C@H]1C(=O)O[C@H](c3ccccc3)[C@H](c3ccccc3)N1[C@@H]2c1ccc(O)cc1,0.678
3,Cc1ccc(N2C(=O)c3ccccc3[C@@H](C(=O)NCc3ccccc3)[C@@H]2c2ccc(CO)cc2)nc1,0.628
4,CC(=O)NCCCC[C@@H]1NC(=O)[C@@H]2C[C@H](C(=O)NCCCCCNC(=O)CS)[C@H](c3ccc(O)cc3)N2C1=O,0.0918
5,O=C(CS)NCCCCCNC(=O)[C@H]1C[C@H]2C(=O)N3CCC[C@H]3C(=O)N2[C@H]1c1ccc(O)cc1,-0.159
6,C[C@@H]1CC[C@H]2C(=O)N3CCC[C@H]3C(=O)N2[C@H]1c1ccc(Br)cc1,0.529
7,O=C1O[C@@H](c2ccccc2)[C@@H](c2ccccc2)N2[C@@H](c3ccc(O)cc3)[C@]3(C(=O)Nc4ccc(C#CC5(O)CCCCCC5)cc43)[C@@H](C(=O)Nc3nc4ccccc4s3)[C@H]12,0.752
8,C[N+](C)(C)CCCC[C@@H]1NC(=O)[C@H]2C[C@@H](C(=O)NCc3ccc(F)cc3)[C@@H](c3cccc(OCCO)c3)N2C1=O,0.55
9,CO[C@H]1COC(=O)[C@H](Cc2ccccc2)NC(=O)CC=C[C@@H](C)[C@H](OC)COC(=O)CC=C[C@@H]1C,0.109
10,COC(=O)c1c(CC[C@@H](CO)NC(=O)N[C@H](Cn2cc(-c3cncn3C)nn2)C(C)C)oc(C(C)=O)c1C(=O)OC,0.422
11,C=C(COC)/C(=C/C[C@@H](OC(C)=O)c1cccc(OCCO)c1)c1cc(C(=O)OC)ccc1OC,0.284
12,COCC(=C=CC[C@H](O)c1ccc(OCCO)cc1)C[C@H](O)c1ccccn1,-0.353
13,CCOC(=O)[C@H]1C/C=C/C[C@H](C(=O)OCC)C(=O)O[C@H]2[C@@H](OC)O[C@H](CO)[C@@H](OC(=O)Nc3ccc(Br)cc3)[C@@H]2OC1=O,0.164
14,CCN1C(C)=C(C(=O)OC)[C@@H](c2ccccc2)N2C(=O)[C@@]3(C(=O)OC)O[C@@]12[C@@H]1C(=O)N(c2ccccc2)C(=O)[C@@H]13,0.224
15,CC(C)N1CC=CC23O[C@@H]4/C=C\CCCOC(=O)C4[C@H]2C(=O)N(CCCCCO)[C@@H]3C1=O (stereo partly specified),1.5
16,C=C(COC)/C(=C/C[C@H](OC(C)=O)c1ccc(OCCO)cc1)c1cnc2ccccc2c1,0.654
17,COCCOC(=O)N1C(=O)[C@@]2(c3cc(C#CCNC(N)=O)ccc31)[C@H](c1ccc(OCCO)cc1)N1[C@H](c3ccccc3)[C@H](c3ccccc3)OC(=O)[C@H]1[C@@H]2C(=O)N1CCCCCCC1,0.0499
18,CO[C@H]1COC(=O)[C@@H](OCc2ccccc2)C=C[C@H](C)[C@@H](OC)COC(=O)[C@H](OCc2ccccc2)C=C[C@@H]1C,0.593

row,Structure (SMILES),composite z-score
1,NC(=O)NCC#Cc1ccc2c(c1)[C@]1(C(=O)N2)[C@H](C(=O)N2CCCCCCC2)[C@H]2C(=O)O[C@H](c3ccccc3)[C@H](c3ccccc3)N2[C@@H]1c1ccccc1OCCO,1.73
2,COCCCNC(=O)[C@@]1(Sc2ccc(C)cc2)CC(=O)N(Cc2cc(C(F)(F)F)cc(C(F)(F)F)c2)[C@@H]1c1ccc(CO)cc1I,-0.083
3,C=CCC1=C[C@H]2[C@H]([C@@H]3C=C[C@]2(CC=C)C(=O)[C@]32CO2)[C@@]2(CO2)C1=O,0.919
4,O=C(NCc1ccccc1)[C@@]1(CCS(=O)(=O)c2ccccc2)COC(c2ccc(OCCCO)cc2)=N1,0.911
5,C=CCNC(=O)[C@H]1[C@@H]2C(=O)O[C@@H](c3ccccc3)[C@@H](c3ccccc3)N2[C@@H](c2ccccc2OCCO)[C@]12C(=O)N(C(=O)OCCOC)c1ccc(C#CCNC(N)=O)cc12,0.661
6,CCCCO[C@H]1C[C@H]2C(Br)=C[C@@]1(CO)C(=O)[C@]21CO1,0.0005
7,CN1CCC(CCCO)=CC1C1CC1 (stereo unspecified),0.759
8,COc1ccc(CCNC(=O)[C@@]2(c3ccc([N+](=O)[O-])cc3)CC(=O)N(C(C)C)[C@@H]2c2ccc(CO)cc2)cc1,-1.09
9,Cc1ccc(S[C@]2(C(=O)O)CC(=O)N(Cc3ccccc3)[C@@H]2c2ccc(CO)cc2)cc1,0.0253
10,C=CCc1cccc([C@@H]2[C@@H](C)CC[C@H]3C(=O)N4[C@H](c5cccc(CC=C)c5)[C@@H](C)CC[C@H]4C(=O)N23)c1,0.392
11,COc1ccc([Si](C)(C)[C@H]2[C@H](CCO)O[C@@]3(C(=O)N(Cc4ccc(N5CCCCC5=O)cc4)c4ccccc43)[C@@H]2C)cc1,0.446
12,CCCNC(=O)[C@@]1(Sc2ccc(C)cc2)CC(=O)N(Cc2ccccc2Cl)[C@@H]1c1ccc(CO)cc1,0.369
13,CO[C@H]1COC(=O)[C@H](CCSC)NC(=O)CC=C[C@@H](C)COC(=O)[C@@H](OCc2ccccc2)C=C[C@@H]1C,2.88
14,C[C@@H]1CC[C@H]2C(=O)N3[C@@H](CC[C@@H](C)[C@@H]3c3cccc(N4CCOCC4)c3)C(=O)N2[C@H]1c1cccc(N2CCOCC2)c1,1.38
15,CO[C@]12C=C(Br)[C@@H](C[C@@H]1c1ccccc1)[C@@]1(CO1)C2=O,0.271
16,C=CCC(OC(C)=O)[C@@H]1[C@@H](N(Cc2ccc(-c3ccccc3)cc2)C(=O)c2ccc(C)cc2)c2cc(OCCCO)ccc2N1C(=O)c1ccc(-c2ccccc2)cc1 (stereo partly specified),-0.0824
17,CC(=O)NCCCC[C@@H]1NC(=O)[C@@H]2C[C@H](C(=O)NCCCCCCN(C)C)[C@H](c3ccc(O)cc3)N2C1=O,1.49
18,O=C1c2ccccc2[C@](Cc2ccccc2I)(C(=O)NCc2ccccc2)[C@H](c2ccc(CO)cc2)N1Cc1ccccc1C(F)(F)F,-0.635
